Laboratory results published in PubChem BioAssay.
Activity calls are given as the source filed them.

Columns and labels:
Lefty1 = Lefty1 binders on small-molecule microarrays, primary screen, biochemical, small-molecule microarray, 635/667 nm fluorescence (AID 1139); conditions: small-molecule microarray binding, fluorescence 635/667; higher = more signal
[1] = tested on: wheat germ agglutinin (Triticum aestivum), Alexa647-labelled; experiment: wheat germ agglutinin binders on compound microarrays, profiling panel, artefact control for SMM control-protein annotation, biochemical, small-molecule microarray, 635/667 nm fluorescence (AID 1140); conditions: WGA-A647 binding, 635 nm fluorescence, higher = more signal;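 also: score merges 667 nm feature emission with signal to noise over triplicate slides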
[2] = target: Luciferin 4-monooxygenase (Photinus pyralis) (UniProt P08659); experiment: firefly luciferase enzyme inhibitors, primary screen, biochemical, luminescence, purified enzyme, 2006 set (AID 1141); conditions: SteadyGlo luminescence, 30 min, higher = more signal, called active from +8 up or from −8 down;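 also: cell-free assay with purified firefly luciferase at 100 ng per well in PBS; test concentration not given here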
[3] = tested on: Wnt5a (protein binding on small-molecule microarray); experiment: Wnt5a binders on small-molecule microarray, primary screen, biophysical, 635/667 nm fluorescence (AID 1142); conditions: 635 nm fluorescence, higher = more signal;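 also: fluorescence read at 667 nm with signal to noise per printed feature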
[4] = cell viability in Huh7 cells, primary screen, cytotoxicity control for HCV replication inhibitor project, CellTiter-Glo luminescence, basal, 48 h (AID 1143); conditions: Huh7 HCV replicon, higher = more signal, called active from +8 up or from −8 down;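 also: Huh7 hepatoma cells carrying a hepatitis C replication reporter with no stimulus; test concentration not given here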
[5] = CREB reporter modulators without forskolin, primary screen, cell-based, PC12, CRE-LacZ reporter, unstimulated (AID 1145); conditions: no forskolin, luminescence, 4.5 h, higher = more signal, called active from +8 up or from −8 down
[6] = CREB reporter modulators under forskolin, primary screen, cell-based, PC12, CRE-LacZ reporter, forskolin-stimulated (AID 1146); conditions: luminescence, 4.5 h, higher = more signal, called active from +8 up or from −8 down;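 also: PC12 cells with 6xCRE LacZ reporter stimulated by forskolin 10 µM; beta-galactosidase reporter signal reflecting CREB driven transcription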
[7] = target: Streptavidin (Streptomyces avidinii) (UniProt P22629); experiment: streptavidin binders on small-molecule microarray, primary screen, artefact control for SMM compound annotation, biophysical, 635/667 nm fluorescence (AID 1147); conditions: streptavidin binding, higher = more signal;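 also: signal reflects streptavidin binding to arrayed compounds as a control protein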
[8] = small-molecule binders of probe aInhba, primary screen, biochemical, small-molecule microarray, 635/667 nm fluorescence (AID 1148); conditions: higher = more signal;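 also: score merges 667nm spot fluorescence with signal-to-noise for antibody binding to printed compounds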
Torsin-1A (Homo sapiens) [9] = target: Torsin-1A (Homo sapiens) (UniProt O14656); experiment: torsin A binders from cell lysate, primary screen, small-molecule microarray, wild-type, 635/667 nm (AID 1149); conditions: COS7 hTOR1A-WT lysate, 635 nm fluorescence, higher = more signal
Torsin-1A (Homo sapiens) [10] = target: Torsin-1A (Homo sapiens) (UniProt O14656); experiment: small-molecule binders of mutant TOR1A in lysate, primary screen, cell lysate, small-molecule microarray, COS7 lysate, 635/667 nm fluorescence (AID 1150); conditions: COS7 hTOR1A mutant lysate, 635 nm fluorescence, higher = more signal;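 also: score pools 667 nm emission and signal to noise measuring lysate protein binding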
[11] = tested on: Sonic hedgehog protein (Shh); experiment: small-molecule binders of Shh protein, primary screen, biochemical, small-molecule microarray, 635/667 nm fluorescence (AID 1151); conditions: small-molecule microarray binding, 635 nm fluorescence; higher = more signal;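 also: Shh protein binding to compounds spotted on small-molecule microarray slides; score combines spot fluorescence intensity with signal-to-noise across triplicate slides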
[12] = E. coli DRC41 culture turbidity changes, primary screen, E. coli filamentation inducer project, strain DRC41, OD650, 48 h (AID 1152);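 also: E. coli MC1000 strain DRC41 lacking acrAB efflux pump and sulA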; conditions: E. coli DRC41 (acrAB sulA), higher = more signal, called active from +8 up or from −8 down
[13] = small-molecule binders of probe aLefty1, primary screen, biochemical, small-molecule microarray, 635/667 nm fluorescence (AID 1153); conditions: higher = more signal;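 also: score merges spot fluorescence with signal-to-noise ratio from the scanned slide images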
[14] = PSAC antagonists in infected red cells, primary screen, cell-based, P. falciparum Indochina, OD700, 1 h (AID 1154); conditions: P. falciparum Indochina infected RBC osmotic lysis, higher = more signal, called active from +8 up or from −8 down
[15] = PSAC antagonists in infected red cells, primary screen, cell-based, P. falciparum Indochina, OD700, 2 h (AID 1155);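 also: lysis reports solute entry through the parasite surface anion channel PSAC; channel blockers reduce lysis of infected cells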; conditions: P. falciparum Indochina infected erythrocytes, osmotic lysis OD700; higher = more signal, called active from +8 up or from −8 down
[16] = osmotic lysis modulators in infected erythrocytes, primary screen, PSAC antagonist project, cell-based, P. falciparum Indochina, OD700, 3 h (AID 1156); conditions: higher = more signal, called active from +8 up or from −8 down
[17] = PSAC antagonists in infected red cells, primary screen, cell-based, P. falciparum Indochina, OD700, 18 h (AID 1157); conditions: P. falciparum Indochina infected erythrocytes, osmotic lysis OD700, 18 h; higher = more signal, called active from +8 up or from −8 down
[18] = modulators of S6 phosphorylation in cells, primary screen, cell-based, A549, cytoblot, luminescence, serum-stimulated (AID 1158); conditions: A549 phospho-S6 cytoblot, 5 h, higher = more signal;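 also: serum-stimulated A549 lung adenocarcinoma cells; signal is phosphorylated S6 detected by cytoblot immunostaining with HRP secondary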
[19] = target: NADPH oxidase 2 (Homo sapiens) (UniProt P04839); experiment: NOX2-dependent H2O2 signal modulators, primary screen, NOX inhibitor project, cell-based, HEK293-NOX2, PMA-stimulated, Amplex Red fluorescence (AID 1159); conditions: 45 min, higher = more signal, called active from +8 up or from −8 down; also: test concentration not given here
Chain of NADPH oxidase 2 (Homo sapiens) (P04839 whole entry, looked up): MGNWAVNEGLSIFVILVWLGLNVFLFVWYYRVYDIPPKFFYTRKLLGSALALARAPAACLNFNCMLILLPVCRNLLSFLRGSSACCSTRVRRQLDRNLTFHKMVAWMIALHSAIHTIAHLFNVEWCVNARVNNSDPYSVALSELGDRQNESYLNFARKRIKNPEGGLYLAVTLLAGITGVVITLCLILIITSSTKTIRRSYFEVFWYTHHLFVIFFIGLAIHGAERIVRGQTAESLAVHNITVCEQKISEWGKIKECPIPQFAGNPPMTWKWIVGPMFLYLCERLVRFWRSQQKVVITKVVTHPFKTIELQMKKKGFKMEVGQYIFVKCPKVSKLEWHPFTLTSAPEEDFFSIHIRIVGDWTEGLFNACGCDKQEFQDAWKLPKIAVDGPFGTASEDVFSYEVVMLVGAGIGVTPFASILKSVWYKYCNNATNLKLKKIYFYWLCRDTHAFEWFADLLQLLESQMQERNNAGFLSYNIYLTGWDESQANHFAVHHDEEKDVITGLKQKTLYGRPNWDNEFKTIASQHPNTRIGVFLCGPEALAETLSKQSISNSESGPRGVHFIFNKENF

Chain of Luciferin 4-monooxygenase (Photinus pyralis) (P08659 whole entry, looked up): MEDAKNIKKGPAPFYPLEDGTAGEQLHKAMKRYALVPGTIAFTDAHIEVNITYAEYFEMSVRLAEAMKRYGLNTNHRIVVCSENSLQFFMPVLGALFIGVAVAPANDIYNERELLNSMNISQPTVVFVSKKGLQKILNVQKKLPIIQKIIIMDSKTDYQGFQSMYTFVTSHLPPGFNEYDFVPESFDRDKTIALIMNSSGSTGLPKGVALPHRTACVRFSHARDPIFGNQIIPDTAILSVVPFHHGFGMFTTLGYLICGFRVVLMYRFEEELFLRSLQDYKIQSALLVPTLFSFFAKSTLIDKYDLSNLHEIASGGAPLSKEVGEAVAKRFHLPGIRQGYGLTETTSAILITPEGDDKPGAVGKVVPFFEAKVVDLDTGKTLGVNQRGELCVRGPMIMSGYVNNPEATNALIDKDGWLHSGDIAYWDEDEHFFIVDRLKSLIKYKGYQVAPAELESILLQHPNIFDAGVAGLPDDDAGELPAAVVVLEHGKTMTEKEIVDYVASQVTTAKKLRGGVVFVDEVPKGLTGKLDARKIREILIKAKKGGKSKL
Chain of Torsin-1A (Homo sapiens) (O14656 whole entry, looked up): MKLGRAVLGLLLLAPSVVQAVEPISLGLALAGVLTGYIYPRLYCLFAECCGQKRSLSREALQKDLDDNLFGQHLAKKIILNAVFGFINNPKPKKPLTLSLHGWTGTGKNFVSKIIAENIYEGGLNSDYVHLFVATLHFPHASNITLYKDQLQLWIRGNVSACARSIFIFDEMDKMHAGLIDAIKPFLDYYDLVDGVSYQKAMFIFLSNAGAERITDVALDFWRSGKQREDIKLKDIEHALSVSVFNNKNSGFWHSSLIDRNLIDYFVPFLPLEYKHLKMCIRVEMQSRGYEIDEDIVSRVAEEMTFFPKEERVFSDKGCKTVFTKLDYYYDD
Chain of Streptavidin (Streptomyces avidinii) (P22629 whole entry, looked up): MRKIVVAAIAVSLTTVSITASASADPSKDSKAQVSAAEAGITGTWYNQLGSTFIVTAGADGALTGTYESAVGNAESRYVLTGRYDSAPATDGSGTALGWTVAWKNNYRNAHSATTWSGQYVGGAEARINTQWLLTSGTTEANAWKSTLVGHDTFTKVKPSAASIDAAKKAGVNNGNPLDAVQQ

SMILES	composite z-score (Lefty1)	composite z-score [1]	z-score [2]	composite z-score [3]	z-score [4]	z-score [5]	z-score [6]	composite z-score [7]	composite z-score [8]	composite z-score (Torsin-1A (Homo sapiens) [9])	composite z-score (Torsin-1A (Homo sapiens) [10])	composite z-score [11]	z-score [12]	composite z-score [13]	z-score [14]	z-score [15]	z-score [16]	z-score [17]	z-score [18]	z-score [19]
C=CCN1C(=O)[C@@]2(O[C@@H](CCn3cc(CCO)nn3)[C@H]([Si](C)(C)c3ccc(OC)cc3)[C@H]2C)c2cc(NC(=O)c3ccc(OC)cc3)ccc21	1.02	0.922	-1.51 (inactive)	0.315	-2.79 (inactive)	12.8 (active)	-2.29 (inactive)	0.441	0.0497	0.558	0.437	1.4	0.596 (inactive)	0.0789	12.1 (active)	2.03 (inactive)	1.1 (inactive)	0.742 (inactive)	0.157	-0.282 (inactive)
[N-]=[N+]=NCc1ccccc1C[C@]1(C(=O)NCc2ccccc2)N=C(c2ccc(OCCCO)cc2)O[C@H]1c1ccccc1	-1.17	1.24	-1.19 (inactive)	0.46	-4.02 (inactive)	1.11 (inactive)	-1.14 (inactive)	0.532	0.216	-0.265	0.765	-0.948	1.78 (inactive)	0.832	10.9 (active)	1.53 (inactive)	3.76 (inactive)	-0.605 (inactive)	1.09	-0.425 (inactive)
CC(C)C(=C=CC[C@@H](O)c1ccc(CO)o1)CCO	0.759	0.308	-2.15 (inactive)	0.502	-0.105 (inactive)	0.681 (inactive)	-1.82 (inactive)	-0.294	-0.0986	1.65	0.289	1.48	1.38 (inactive)	-0.147	1.95 (inactive)	0.236 (inactive)	0.311 (inactive)	0.0124 (inactive)	-0.109	1.62 (inactive)
C=C(COC)/C(=C/C[C@H](OC(C)=O)c1ccc(CO)o1)c1cnc2ccccc2c1	1.58	1.35	-2.1 (inactive)	0.251	-0.461 (inactive)	0.844 (inactive)	-1.08 (inactive)	1.45	0.0173	1.21	1.42	2.15	1.23 (inactive)	-0.145	3.78 (inactive)	-1.35 (inactive)	-0.148 (inactive)	-2.05 (inactive)	-0.198	2.33 (inactive)
O=c1n(-c2ccccc2)c(=O)n2n1CC(COc1ccccc1)=C1[C@@H](CCc3ccccc3)OB(O)C[C@@H]12	1.52	0.576	-1.2 (inactive)	0.455	-1.84 (inactive)	1.58 (inactive)	-1.67 (inactive)	0.117	0.0756	0.717	-0.0569	1.12	1.63 (inactive)	-0.206	2.27 (inactive)	-0.302 (inactive)	0.622 (inactive)	-1.31 (inactive)	0.642	-0.513 (inactive)
COC(=O)C(CC#Cc1ccc2c(c1)[C@]1(C(=O)N2)[C@H](C(=O)O)[C@H]2C(=O)O[C@H](c3ccccc3)[C@H](c3ccccc3)N2[C@@H]1c1ccc(OCCO)cc1)C(=O)OC	0.943	1.43	-4.03 (inactive)	0.562	-2.27 (inactive)	-0.258 (inactive)	-1.32 (inactive)	1.25	0.0714	0.734	1.06	0.969	3.78 (inactive)	0.305	10 (active)	0.0825 (inactive)	0.646 (inactive)	-2.18 (inactive)	2.47	1.39 (inactive)
COc1ccc([Si](C)(C)[C@H]2[C@H](CC(=O)N(CCO)Cc3ccccc3)O[C@@]3(C(=O)N(Cc4ccc(N5CCOC5=O)cc4)c4ccccc43)[C@@H]2C)cc1	1.13	0.455	-1.39 (inactive)	-0.0226	-2.42 (inactive)	1.05 (inactive)	-0.871 (inactive)	0.295	0.0111	0.442	0.0957	1.73	1.22 (inactive)	-0.123	25.1 (active)	14.5 (active)	-0.084 (inactive)	2.17 (inactive)	-0.141	0.815 (inactive)
C=CCC(OC(C)=O)[C@@H]1[C@@H](N(Cc2ccc(-c3cccc(C(F)(F)F)c3)o2)C(=O)c2ccc(-c3ccccc3)cc2)c2cc(OCCCO)ccc2N1C(=O)Cc1ccc(OC)cc1 (stereo not given in full)	-0.128	0.15	-0.626 (inactive)	0.0578	-1.84 (inactive)	1.38 (inactive)	-0.0892 (inactive)	-0.152	-0.273	-0.267	0.0992	0.214	1.73 (inactive)	-0.0501	0.963 (inactive)	0.485 (inactive)	0.218 (inactive)	-0.0843 (inactive)	0.509	0.964 (inactive)
C=C(COC)C(=O)CC[C@@H](OC(=O)c1ccccc1-c1ccccc1C(=O)O)c1cccc(OCCO)c1	0.299	-0.478	-3.64 (inactive)	0.0174	0.483 (inactive)	2.37 (inactive)	0.0416 (inactive)	-0.52	-0.128	0.785	0.455	0.404	0.908 (inactive)	-0.144	8.07 (active)	1.28 (inactive)	1.28 (inactive)	0.236 (inactive)	-0.178	3.24 (inactive)
C=CC[C@]1(C(=O)N2CCCCC2)COC(c2ccc(OCCCO)cc2)=N1	-0.45	-1.3	-2.65 (inactive)	0.0945	-4.06 (inactive)	1.08 (inactive)	-1.78 (inactive)	-0.712	-0.128	-0.273	-0.204	0.0166	0.924 (inactive)	0.0391	24.9 (active)	12 (active)	4.37 (inactive)	0.866 (inactive)	0.826	-3.2 (inactive)
COCCCNC(=O)[C@@]1(C)c2ccccc2C(=O)N(Cc2cc(F)cc(C(F)(F)F)c2)[C@H]1c1ccc(CO)cc1	-1.73	-1.26	-1.13 (inactive)	-0.0509	-0.914 (inactive)	-0.0512 (inactive)	-0.883 (inactive)	-0.624	-0.38	0.891	-0.439	-1.16	1.7 (inactive)	-0.279	1.13 (inactive)	0.459 (inactive)	0.0539 (inactive)	0.0567 (inactive)	0.0396	0.184 (inactive)
COCCCN1C(=O)[C@@]2(Cc3ccccc31)c1ccccc1C(=O)N(Cc1ccccc1Cl)[C@H]2c1ccc(CO)cc1	-0.348	-1.02	-1.13 (inactive)	0	-1.33 (inactive)	-0.179 (inactive)	-0.415 (inactive)	-0.733	-0.108	-0.471	0.0439	0.0161	3.46 (inactive)	0.0053	0.399 (inactive)	-0.277 (inactive)	-0.992 (inactive)	-0.85 (inactive)	1.34	-2.48 (inactive)
COc1ccc([Si](C)(C)[C@@H]2[C@@H](CC(=O)N3CCC[C@H]3CO)O[C@]3(C(=O)N(Cc4ccc(I)cc4)c4ccccc43)[C@H]2C)cc1	1.12	1.07	-0.765 (inactive)	0.229	-4.55 (inactive)	0.105 (inactive)	-1.86 (inactive)	0.983	-0.109	0.626	0.199	0.646	1.97 (inactive)	0.0677	5.17 (inactive)	0.0509 (inactive)	-0.7 (inactive)	-1.17 (inactive)	2.62	2.26 (inactive)
CCCCC(=C=CC[C@H](O)c1cccc(OCCO)c1)CCO	-0.103	-0.602	-0.835 (inactive)	-0.0668	-0.081 (inactive)	4.86 (inactive)	-0.679 (inactive)	-0.209	0.0355	1.13	0.983	0.242	0.892 (inactive)	0.37	11.4 (active)	1.91 (inactive)	1.2 (inactive)	0.774 (inactive)	-0.679	1.06 (inactive)
O=C1O[C@@H](c2ccccc2)[C@@H](c2ccccc2)N2[C@@H](c3ccc(OCCO)cc3)[C@]3(C(=O)Nc4ccc(C#CC5(O)CCCCCC5)cc43)[C@@H](C(=O)NC[C@H](O)c3ccccc3)[C@H]12	0.783	1.09	-1.77 (inactive)	0.432	-3.51 (inactive)	0.0776 (inactive)	-1.71 (inactive)	0.866	0.0827	1.2	0.711	0.855	2.35 (inactive)	0.339	1.21 (inactive)	0.484 (inactive)	-0.206 (inactive)	-0.863 (inactive)	1.13	1.37 (inactive)
COC(=O)c1c(CC[C@@H](CO)NC(=O)Nc2ccc(OC)cc2)oc(C(=O)Cc2ccccc2)c1C(=O)OC	1.08	0.371	-1.37 (inactive)	0.0603	0.566 (inactive)	9.58 (active)	-0.453 (inactive)	0.652	-0.0531	0.462	0.943	0.97	1.7 (inactive)	-0.147	3.06 (inactive)	1.01 (inactive)	0.681 (inactive)	0.458 (inactive)	-0.0632	1.31 (inactive)
C=C[C@H](OC)[C@@H](OC(=O)Nc1ccc(OC)cc1)c1ccc(OC)c(O)c1	-1.75	-2.18	-1.67 (inactive)	-0.307	-0.088 (inactive)	2.03 (inactive)	-1.53 (inactive)	-1.38	-0.348	-0.86	-0.657	0.149	2.02 (inactive)	-0.0984	1.27 (inactive)	-1.23 (inactive)	-1.84 (inactive)	-1.83 (inactive)	-0.443	-2.28 (inactive)
